Reference: article PMC7819943, “Rice protein-binding microarrays: a tool to detect cis-acting elements near promoter regions in rice”
Over roughly 68,000 sequences, “fluorescence intensity (a.u.)” has its median near 9,100; the highest 2% begin near 16,000. This is one part of a sample in which the highest values are shown more often than they occur.

target: OsWRKY34 (Oryza sativa, UniProt Q0JBA9 1-250); assay: protein-binding microarray (RPBM); PBS, 2% BSA, 51.3 ng/ul salmon testes DNA, 50 uM zinc acetate, 200 nM TF, 25 C, 1 h; high values mean tight binding; conditions: protein: recombinant; tags: N-terminal polyhistidine and DsRed monomer fusion (pET32a); label: CyDye5-dUTP incorporated in the synthesized complementary strand; 3' TTTTT single-stranded linker to array surface; dsDNA, one strand shown
Sequence (Q0JBA9 entry or part of it): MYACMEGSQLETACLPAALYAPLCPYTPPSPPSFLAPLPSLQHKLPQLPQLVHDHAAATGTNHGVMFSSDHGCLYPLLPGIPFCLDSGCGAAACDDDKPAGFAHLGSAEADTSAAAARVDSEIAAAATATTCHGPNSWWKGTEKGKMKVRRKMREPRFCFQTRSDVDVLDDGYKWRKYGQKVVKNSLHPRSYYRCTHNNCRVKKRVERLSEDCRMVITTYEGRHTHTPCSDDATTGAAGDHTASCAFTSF
Outline: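 For the binding signal, per-feature fluorescence intensity was read in arbitrary units on an Axon 4000B scanner. Before scanning, a 2% BSA-blocked custom Agilent array made double-stranded with Cy5-dUTP was washed after 1 h at 25 °C with 200 nM protein and 50 µM zinc acetate. The proteins were Ni–NTA-purified transcription factors with N-terminal polyhistidine and DsRed fusions, expressed in E. coli BL21-CodonPlus.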

Sequence	binding signal
TTGGTGGCCTTTTCTCCCTTTTTTGCATGTGCTTTGCTCTCGGAGTCACCTAGTGCAG	14100 fluorescence intensity (a.u.)
ATTCATTACACCATGTTTCTTTCTTTCTTTCGAGGACCCTCGGAGTCACCTAGTGCAG	8370 fluorescence intensity (a.u.)
CCACGCCGCACCCACCCACTGCCCGTTCCGTTCCGGCGACCGGAGTCACCTAGTGCAG	10900 fluorescence intensity (a.u.)
GAACCCACATCCCACCATGACGCGCAATTACCTCATTATCCGGAGTCACCTAGTGCAG	17000 fluorescence intensity (a.u.)
GGCACGGTTTGAACGCATTACCCATTCCCCGTTTGACTTCCGGAGTCACCTAGTGCAG	12800 fluorescence intensity (a.u.)
GTTTTGACTTTGGTCAAAGTCAAACTAATTCAAGTTAGACCGGAGTCACCTAGTGCAG	17600 fluorescence intensity (a.u.)
TCTTCGCAACTCCAAACTTCCCGAGCATCTTATCTTTGCACGGAGTCACCTAGTGCAG	8990 fluorescence intensity (a.u.)
TTAGATGTGGCCAGTTTTGATTTCTAGCTTATAGGATCGTCGGAGTCACCTAGTGCAG	9000 fluorescence intensity (a.u.)
TATTCTGTTGTATTATGATATTATATATATTTTTCTTCGACGGAGTCACCTAGTGCAG	8980 fluorescence intensity (a.u.)
TTTCCGCCGCGGCGAGGAGGAGGAGGAGGAGGAGGGGCGACGGAGTCACCTAGTGCAG	9980 fluorescence intensity (a.u.)
GGATGGGCATGGAGGAGGTGCAGTGAGTGGAGCTGGAGGACGGAGTCACCTAGTGCAG	8730 fluorescence intensity (a.u.)
GGGAGGGGCTGCTAATTCGGTGTGATTAGTACAGTAGTTTCGGAGTCACCTAGTGCAG	10100 fluorescence intensity (a.u.)
ATCTAGCCTATCGCTCTTGTGTTCTCGGTGTGTACTTGGTCGGAGTCACCTAGTGCAG	16600 fluorescence intensity (a.u.)
AATCTAACGGGTGGGTCTCATGTATTGATGAGGAAGAAGACGGAGTCACCTAGTGCAG	20800 fluorescence intensity (a.u.)
TTTCTTGATTTGGTTGGGATTGGTTGTTCTTGGGCTTATCCGGAGTCACCTAGTGCAG	18900 fluorescence intensity (a.u.)
GATTGAGGGGAATGTTCCATGTTTTGTTGAACTCTTTTCCCGGAGTCACCTAGTGCAG	9320 fluorescence intensity (a.u.)
ACTTAATCCATTTTCTTTTCTTCTCCTATTTTTCCATCAACGGAGTCACCTAGTGCAG	9970 fluorescence intensity (a.u.)
TATATATATATATATATATGTGTGTGTGTGTGTGTATGGTCGGAGTCACCTAGTGCAG	9770 fluorescence intensity (a.u.)
CTCTTGCTGTTTCCTTTGCTCTGTTTCCTCTGCCTGCGCCCGGAGTCACCTAGTGCAG	8760 fluorescence intensity (a.u.)
CCCACACTTCTCCCGTTCTCCTGGAGGAAGACGACACCCACGGAGTCACCTAGTGCAG	8150 fluorescence intensity (a.u.)
CACCCTCTCCCGTGTTCCACCCCGCCCGCGAATCATATCCCGGAGTCACCTAGTGCAG	9340 fluorescence intensity (a.u.)
CTTCCTTCCTAACGTATCGCCCACATTCCTCCACGTCTCCCGGAGTCACCTAGTGCAG	8980 fluorescence intensity (a.u.)
AGTGACCCTTATCTCTTCACCTATCTCTCTCCCTTCCCCTCGGAGTCACCTAGTGCAG	9580 fluorescence intensity (a.u.)

Sequence	binding signal
TGGCTTGGTCCGCTAGTTCCTAACATCATGACAGTATTTTCGGAGTCACCTAGTGCAG	8280 fluorescence intensity (a.u.)
GTTTTAAAATGGTTGACACCGTTGACTTTTTAGCACGTGTCGGAGTCACCTAGTGCAG	30100 fluorescence intensity (a.u.)
TCAAAATGTTCGACACCGTTGACTTTTTAACACATGTTTGCGGAGTCACCTAGTGCAG	14400 fluorescence intensity (a.u.)
CGTCGTTGACTTTTTTAAACATATTTGACCGTTCGTCTTACGGAGTCACCTAGTGCAG	17100 fluorescence intensity (a.u.)
GGTTTGTTTGGAGGCGCAATGTTTCTCACCCTGTCGTTCCCGGAGTCACCTAGTGCAG	12700 fluorescence intensity (a.u.)
CATCCTTCTCCGCGGCCATTTCTTGGAGCAAATCTCATTTCGGAGTCACCTAGTGCAG	8420 fluorescence intensity (a.u.)
CATTAGACCCTGAGGTTTTTGACTAGGCAGCCCACTTGTCCGGAGTCACCTAGTGCAG	9040 fluorescence intensity (a.u.)
CTAAAATTTCCTTATGTTTTCTTCTTCTTCTAGTTATGTGCGGAGTCACCTAGTGCAG	8800 fluorescence intensity (a.u.)
CTGCGGGGAGGTGTAGGAGGAGGAGGGCGGAGGAGGTGGTCGGAGTCACCTAGTGCAG	8780 fluorescence intensity (a.u.)
GGTTTTGCAGGGCGAGGAGGGAGGGGAGGAGGGAAGGATGCGGAGTCACCTAGTGCAG	15900 fluorescence intensity (a.u.)
GGGCATTGAGTGGTGGGGACGTGTGGGAGGCAGGCGGAGACGGAGTCACCTAGTGCAG	9540 fluorescence intensity (a.u.)
TTTAAATGTATCATGTCATTGACTTTTTTATAATATTTGACGGAGTCACCTAGTGCAG	8120 fluorescence intensity (a.u.)
ATATTTGGTTTTTTTTCGTACTTTTTTTCGCCCGGTTTTTCGGAGTCACCTAGTGCAG	20800 fluorescence intensity (a.u.)
GTATTTTCGATTGTTTACACTATAATTAGACTGTTTTATACGGAGTCACCTAGTGCAG	8600 fluorescence intensity (a.u.)
AAAATTCCTAAAACTACTTGCTACTATTCTCTCTCCAACTCGGAGTCACCTAGTGCAG	8240 fluorescence intensity (a.u.)
TCTCCTATCCAGTTGGATTCCCAAAATTTCGCCTTTCGTCCGGAGTCACCTAGTGCAG	8070 fluorescence intensity (a.u.)
TTTTTAGGGTGTGGGTATTAGTTGGAAAATACAATAAATGCGGAGTCACCTAGTGCAG	9530 fluorescence intensity (a.u.)
GCAACGGGGAGGTGGGCGGAGGTGCGGCGCGGCGGCGGGCCGGAGTCACCTAGTGCAG	10300 fluorescence intensity (a.u.)
GGGGCGATTTTTTTTTTTTTTTAGAATTGCGAGATAGGGGCGGAGTCACCTAGTGCAG	10700 fluorescence intensity (a.u.)
TTGCAGTATCCCGGTTGCCCACCTTTCATGGTCCATCACCCGGAGTCACCTAGTGCAG	8490 fluorescence intensity (a.u.)
GCCCGCTGCTCTGCTCTCTCATCTTTTATCTCACTAAAATCGGAGTCACCTAGTGCAG	8960 fluorescence intensity (a.u.)
TTTGCTGCTGCTGCTTCTAGGGTTAGGGTTTGGGGTGGGGCGGAGTCACCTAGTGCAG	22100 fluorescence intensity (a.u.)
TTCTACTTCTACACCTCGCAATGAAAAAAACAAATTTGACCGGAGTCACCTAGTGCAG	8060 fluorescence intensity (a.u.)

Sequence	binding signal
AGTATTGTTTTCTCGCTGTCTCTATCCAAATCTTTGAAAACGGAGTCACCTAGTGCAG	17200 fluorescence intensity (a.u.)
GGCTTCAGTATGAATTCTTACACAACCGTTGGTGTGCTACCGGAGTCACCTAGTGCAG	9250 fluorescence intensity (a.u.)
GTCCCATCGTCTCTATTCGGGTCACCTTTGCACAACATGACGGAGTCACCTAGTGCAG	10500 fluorescence intensity (a.u.)
TGCCATCTCCTTCGCCATTGGAGCTCACCACACACTCGCTCGGAGTCACCTAGTGCAG	9660 fluorescence intensity (a.u.)
GGGTTTTGCTTTTGCTGTTGTCTTGGGCTTGGGCCTTTGCCGGAGTCACCTAGTGCAG	8660 fluorescence intensity (a.u.)
ATTATATGTCATTTGACTTTTCTCTTAGCTAAAGTTCTTTCGGAGTCACCTAGTGCAG	9800 fluorescence intensity (a.u.)
ATCCCGGCCTGCTCTTGCGCTTTGACTTTTTGTAGAGTTTCGGAGTCACCTAGTGCAG	18200 fluorescence intensity (a.u.)
TTTTGTCTACTGCGCCTACCACGCCGTTGTCCACTACCTCCGGAGTCACCTAGTGCAG	10400 fluorescence intensity (a.u.)
GTGGGTGGTTGGTGGTGGTGGTGGTGGTGGTGATCTTTGGCGGAGTCACCTAGTGCAG	23900 fluorescence intensity (a.u.)
TACACTAACCCTACCATCCCGTACACCACCGAAACCCTAACGGAGTCACCTAGTGCAG	8330 fluorescence intensity (a.u.)
AACCAAACAACCGTTGTCTTGGCACAGCTGTCGCAACCTGCGGAGTCACCTAGTGCAG	8200 fluorescence intensity (a.u.)
ACTGCTAATTCGTCTATTTTGTACCACTTTCTCTATTTTTCGGAGTCACCTAGTGCAG	16500 fluorescence intensity (a.u.)
GGAGGTGGGAGTGGGCAGTGGCTCGGCTCGTCGTCCTGGGCGGAGTCACCTAGTGCAG	8780 fluorescence intensity (a.u.)
TGTTAGTATTAGGGTGCTTTTGGGTTTGGGGTTTCTGCCACGGAGTCACCTAGTGCAG	24200 fluorescence intensity (a.u.)
AAAAAGAGTTCTCTTCTTCACTTCTACTCTTCACAACTTTCGGAGTCACCTAGTGCAG	9410 fluorescence intensity (a.u.)
TTCCTTTTGTCCTCCATGCTCTCTGTATGTCGGTATTTTACGGAGTCACCTAGTGCAG	10500 fluorescence intensity (a.u.)
TCCTCTCTCTCTCTCTCTCTCTCTCCTCCTTTGGAGTTGTCGGAGTCACCTAGTGCAG	10500 fluorescence intensity (a.u.)
TAGAGGTGGGCGGTAGGGGCTATTTCTGCAATTTTTTGGTCGGAGTCACCTAGTGCAG	9680 fluorescence intensity (a.u.)
GTGGTCCAATCACCCTTTGACCCTTCGCCTCCGTGGCGCCCGGAGTCACCTAGTGCAG	8500 fluorescence intensity (a.u.)
TGTTTGGTGCTGTCGGTACATGGGTGGTGGTTTTTTCTTTCGGAGTCACCTAGTGCAG	17500 fluorescence intensity (a.u.)
AATGTTTGACACCGTTGATTTTTTTAGCACATGTTTCACCCGGAGTCACCTAGTGCAG	8960 fluorescence intensity (a.u.)
CCCTCCGTTTCAAAATGTTTGACACCGTTGACTTTTTAATCGGAGTCACCTAGTGCAG	14900 fluorescence intensity (a.u.)
TGTTGTTGCCGGAATGTGTGTGTGTGCGTGTGTGTGTGTGCGGAGTCACCTAGTGCAG	8720 fluorescence intensity (a.u.)

Sequence	binding signal
AATTCATTTGTCTTGGTACGCTGTTGGGGCGTAATAGGGGCGGAGTCACCTAGTGCAG	13200 fluorescence intensity (a.u.)
TAGATAACGTCATTGACTTTTTCTCACATATTTGACCATTCGGAGTCACCTAGTGCAG	12400 fluorescence intensity (a.u.)
ACTCTTATTGTTCAAATGAAAATGCTAGGGGTATAACTGCCGGAGTCACCTAGTGCAG	8340 fluorescence intensity (a.u.)
TAGAATTACATCTGATATACCGGTCTTACGCTCTTAGATTCGGAGTCACCTAGTGCAG	8860 fluorescence intensity (a.u.)
TGGTGGGTGCATTGTTGTTCACATTCCGGATCCCTGCATCCGGAGTCACCTAGTGCAG	9220 fluorescence intensity (a.u.)
GTTCTCGGTGTGTACTTGGTCCATCAGTCTCTTCAGATCTCGGAGTCACCTAGTGCAG	8120 fluorescence intensity (a.u.)
GCGGTGATGACAGACGGGAGAGGGAGGGTTTTTTTTGTTACGGAGTCACCTAGTGCAG	18200 fluorescence intensity (a.u.)
CTAATCCCCTCTAGCTAGCCTCTTTTTTCTCCATTTGTTTCGGAGTCACCTAGTGCAG	11100 fluorescence intensity (a.u.)
ACTGGCTTTGCTATGATCTTTTGCTATCGCCCAACCGTTACGGAGTCACCTAGTGCAG	8690 fluorescence intensity (a.u.)
CTGCTTTTATAGTTTGGTGGGCTTTTCTTTGCTAGTGGGCCGGAGTCACCTAGTGCAG	10600 fluorescence intensity (a.u.)
CCCTTTGTCCTGCAGTACGTTTTTCCTTGCATTTTTCTTTCGGAGTCACCTAGTGCAG	19700 fluorescence intensity (a.u.)
ACAATCCATTTTATTCCAACAGATATATACACGGGGACAACGGAGTCACCTAGTGCAG	8410 fluorescence intensity (a.u.)
AGGTCATCGCAGGGCTCCTCTCCATCGCAGCCGCTCCAGCCGGAGTCACCTAGTGCAG	8910 fluorescence intensity (a.u.)
AACCCTCGCTTTCTTTGATAATCATTCCTAACTGCCTGGTCGGAGTCACCTAGTGCAG	8170 fluorescence intensity (a.u.)
CGCCGCTGCCGTTGACCGTGTTCCGGCACTTCTTCACGACCGGAGTCACCTAGTGCAG	17400 fluorescence intensity (a.u.)
GGTGGGAGTGCGCATTGAGGATAAGCCACTGATGACGTCTCGGAGTCACCTAGTGCAG	8600 fluorescence intensity (a.u.)
TGAATTGGGAAATTTCGGTGTTTTTTTTCTTCTTTTTTTTCGGAGTCACCTAGTGCAG	8740 fluorescence intensity (a.u.)
ACTTTGTTTACACGGTGGTTCTCTCCTTTTCTTCTTCTCACGGAGTCACCTAGTGCAG	8480 fluorescence intensity (a.u.)
TGTGGGTATGGGGATGATTTTGTACCCGTGATAGGTGTGGCGGAGTCACCTAGTGCAG	13100 fluorescence intensity (a.u.)
AGCAGATGGAGTATATCTTTAGCTAATTAAGCTATAGCTACGGAGTCACCTAGTGCAG	23000 fluorescence intensity (a.u.)
